Laboratory results from PubChem BioAssay.
Calls of active or inactive are those of the source.

Assays:
[1] = binders of probe aFSTL3 on microarray, primary screen, stem cell growth factor project, biochemical, small-molecule microarray, fluorescence 635/667 (AID 1064); conditions: higher = more signal;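 further: measures binding of the biotinylated anti-FSTL3 antibody to printed compounds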
[2] = binders from COS7 lysate, DM2A8 probe, primary screen, torsin A project, cell lysate, small-molecule microarray, fluorescence 635/667 (AID 1065); conditions: higher = more signal, COS7 lysate expressing mutant human TOR1A
[3] = binders of probe aFGF2 on microarray, primary screen, stem cell growth factor project, biochemical, small-molecule microarray, fluorescence 635/667 (AID 1067); conditions: higher = more signal;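 further: measures binding of biotinylated aFGF2 protein to printed compounds on slides; z-score merges feature fluorescence and signal-to-noise across triplicate slides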
[4] = binders of probe aFGF10 on microarray, primary screen, stem cell growth factor project, biochemical, small-molecule microarray, fluorescence 635/667 (AID 1071); conditions: higher = more signal;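 further: score merges 667 nm spot intensity and signal to noise from triplicate slides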
[5] = target: Neurogenic locus notch homolog protein 2 (Homo sapiens) (UniProt Q04721); experiment: Notch2 binders on small-molecule microarrays, primary screen, biochemical, small-molecule microarray, 635 nm fluorescence, stem cell growth factors (AID 1073); conditions: Notch2 binding, higher = more signal
[6] = target: Pro-neuregulin-1, membrane-bound isoform (Homo sapiens) (UniProt Q02297); experiment: NRG1 binders on small-molecule microarrays, primary screen, psychiatric disease protein project, biochemical, small-molecule microarray, fluorescence 635/667 (AID 1075); conditions: NRG1 binding, 635 nm fluorescence, higher = more signal;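 further: score combines 667 nm spot fluorescence with signal to noise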
[7] = test system: Neuregulin-1 EGF-like domain; experiment: binders of neuregulin-1 EGF-like domain, primary screen, biochemical, small-molecule microarray, 635 nm fluorescence (AID 1081); conditions: small-molecule microarray binding, higher = more signal;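 further: binding of the protein to compounds printed on small-molecule microarray slides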
[8] = FRG1 promoter luciferase signal modulators, primary screen, FRG1 inhibition for FSHD, cell-based, C2C12 myotubes, firefly/Renilla luciferase, luminescence (AID 1084); conditions: higher = more signal, called active from +8 up or from −8 down
[9] = binders of probe aFST on microarray, primary screen, stem cell growth factor project, biochemical, small-molecule microarray, fluorescence 635/667 (AID 1086); conditions: higher = more signal;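 further: score merges 667 nm fluorescence with signal-to-noise of each printed compound spot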
[10] = binders of probe aHhip on microarray, primary screen, stem cell growth factor project, biochemical, small-molecule microarray, fluorescence 635/667 (AID 1087); conditions: higher = more signal;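 further: score merges spot fluorescence at 667nm with spot signal to noise ratio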
[11] = test system: PRMT1 (protein arginine N-methyltransferase 1); experiment: PRMT1 binders on small-molecule microarrays, primary screen, biochemical, small-molecule microarray, 635 nm fluorescence (AID 1088); conditions: small-molecule microarray binding, higher = more signal;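 further: binding of Prmt1 protein to compounds spotted on small-molecule microarray slides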
[12] = yeast growth modulation, basal conditions, primary screen, YJM789 clinical isolate, OD600, 24 h (AID 1089);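 further: growth of clinical yeast isolate S. cerevisiae YJM 789 seeded 1000 cells per well; test concentration not given here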; conditions: S. cerevisiae YJM789 growth, higher = more signal, called active from +8 up or from −8 down
[13] = fission yeast growth modulation, primary screen, strain 972, OD600, 24 h, no modulator (AID 1090);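 further: basal condition with compound alone and no growth modifier present; test concentration not given here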; conditions: S. pombe 972 growth, higher = more signal, called active from +8 up or from −8 down
[14] = S. cerevisiae growth modulation with rapamycin, primary screen, strain BY4716, OD600, 96 h (AID 1091); conditions: higher = more signal, called active from +8 up or from −8 down; further: test concentration not given here
[15] = target: Torsin-1A-interacting protein 2 (Homo sapiens) (UniProt Q8NFQ8); experiment: LULL1 binders on small-molecule microarray, primary screen, cell lysate, human LULL1 lysate, 635/667 nm fluorescence (AID 1092); conditions: hLULL1 lysate binding, 635 nm fluorescence, higher = more signal;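 further: probe is lysate of COS7 cells overexpressing human LULL1; score merges per-feature 667 nm fluorescence with signal-to-noise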
[16] = E. coli growth modulation, two-sided OD650, primary screen, E. coli filamentation project, strain DRC41, 24 h (AID 1093); conditions: OD650, 24 h, higher = more signal, called active from +8 up or from −8 down;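 further: MC1000 strain lacking acrAB efflux and sulA so SOS filamentation is blocked; test concentration not given here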
[17] = small-molecule microarray binders of probe aLefty2, primary screen, biochemical, biotinylated probe, 635/667 nm fluorescence (AID 1094); conditions: higher = more signal;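 further: score merges spot fluorescence near 667 nm with spot signal-to-noise ratio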
[18] = test system: Noggin (protein binding on small-molecule microarray); experiment: Noggin binders on small-molecule microarray, primary screen, biochemical, 635/667 nm fluorescence (AID 1095); conditions: 635 nm fluorescence, higher = more signal;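 further: score merges 667 nm feature fluorescence with signal to noise over triplicate slides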
[19] = target: Neurogenic locus notch homolog protein 3 (Homo sapiens) (UniProt Q9UM47); experiment: NOTCH3 binders on small-molecule microarray, primary screen, biochemical, 635/667 nm fluorescence (AID 1096); conditions: NOTCH3 binding, 635 nm fluorescence, higher = more signal
[20] = small-molecule microarray binders of probe aEGFR, primary screen, biochemical, biotinylated probe, 635/667 nm fluorescence (AID 1097); conditions: higher = more signal;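 further: probe is a biotinylated anti-EGFR antibody binding compounds printed on slides; score combines fluorescence near 667 nm and signal to noise of each spot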

Torsin-1A-interacting protein 2 (Homo sapiens), sequence (Q8NFQ8 whole entry, looked up): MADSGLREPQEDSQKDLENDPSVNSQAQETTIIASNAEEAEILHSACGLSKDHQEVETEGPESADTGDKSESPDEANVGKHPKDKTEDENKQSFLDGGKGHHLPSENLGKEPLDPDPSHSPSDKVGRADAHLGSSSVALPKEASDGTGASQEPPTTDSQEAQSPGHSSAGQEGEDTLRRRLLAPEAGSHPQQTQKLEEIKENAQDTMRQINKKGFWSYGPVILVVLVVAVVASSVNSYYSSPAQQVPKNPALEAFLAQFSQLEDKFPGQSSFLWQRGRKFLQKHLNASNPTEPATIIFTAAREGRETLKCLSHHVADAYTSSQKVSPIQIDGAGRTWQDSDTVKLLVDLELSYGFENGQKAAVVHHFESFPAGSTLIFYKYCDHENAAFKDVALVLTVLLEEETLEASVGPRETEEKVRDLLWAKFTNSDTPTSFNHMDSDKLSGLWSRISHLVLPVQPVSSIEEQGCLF
Neurogenic locus notch homolog protein 3 (Homo sapiens), sequence (Q9UM47 whole entry, looked up): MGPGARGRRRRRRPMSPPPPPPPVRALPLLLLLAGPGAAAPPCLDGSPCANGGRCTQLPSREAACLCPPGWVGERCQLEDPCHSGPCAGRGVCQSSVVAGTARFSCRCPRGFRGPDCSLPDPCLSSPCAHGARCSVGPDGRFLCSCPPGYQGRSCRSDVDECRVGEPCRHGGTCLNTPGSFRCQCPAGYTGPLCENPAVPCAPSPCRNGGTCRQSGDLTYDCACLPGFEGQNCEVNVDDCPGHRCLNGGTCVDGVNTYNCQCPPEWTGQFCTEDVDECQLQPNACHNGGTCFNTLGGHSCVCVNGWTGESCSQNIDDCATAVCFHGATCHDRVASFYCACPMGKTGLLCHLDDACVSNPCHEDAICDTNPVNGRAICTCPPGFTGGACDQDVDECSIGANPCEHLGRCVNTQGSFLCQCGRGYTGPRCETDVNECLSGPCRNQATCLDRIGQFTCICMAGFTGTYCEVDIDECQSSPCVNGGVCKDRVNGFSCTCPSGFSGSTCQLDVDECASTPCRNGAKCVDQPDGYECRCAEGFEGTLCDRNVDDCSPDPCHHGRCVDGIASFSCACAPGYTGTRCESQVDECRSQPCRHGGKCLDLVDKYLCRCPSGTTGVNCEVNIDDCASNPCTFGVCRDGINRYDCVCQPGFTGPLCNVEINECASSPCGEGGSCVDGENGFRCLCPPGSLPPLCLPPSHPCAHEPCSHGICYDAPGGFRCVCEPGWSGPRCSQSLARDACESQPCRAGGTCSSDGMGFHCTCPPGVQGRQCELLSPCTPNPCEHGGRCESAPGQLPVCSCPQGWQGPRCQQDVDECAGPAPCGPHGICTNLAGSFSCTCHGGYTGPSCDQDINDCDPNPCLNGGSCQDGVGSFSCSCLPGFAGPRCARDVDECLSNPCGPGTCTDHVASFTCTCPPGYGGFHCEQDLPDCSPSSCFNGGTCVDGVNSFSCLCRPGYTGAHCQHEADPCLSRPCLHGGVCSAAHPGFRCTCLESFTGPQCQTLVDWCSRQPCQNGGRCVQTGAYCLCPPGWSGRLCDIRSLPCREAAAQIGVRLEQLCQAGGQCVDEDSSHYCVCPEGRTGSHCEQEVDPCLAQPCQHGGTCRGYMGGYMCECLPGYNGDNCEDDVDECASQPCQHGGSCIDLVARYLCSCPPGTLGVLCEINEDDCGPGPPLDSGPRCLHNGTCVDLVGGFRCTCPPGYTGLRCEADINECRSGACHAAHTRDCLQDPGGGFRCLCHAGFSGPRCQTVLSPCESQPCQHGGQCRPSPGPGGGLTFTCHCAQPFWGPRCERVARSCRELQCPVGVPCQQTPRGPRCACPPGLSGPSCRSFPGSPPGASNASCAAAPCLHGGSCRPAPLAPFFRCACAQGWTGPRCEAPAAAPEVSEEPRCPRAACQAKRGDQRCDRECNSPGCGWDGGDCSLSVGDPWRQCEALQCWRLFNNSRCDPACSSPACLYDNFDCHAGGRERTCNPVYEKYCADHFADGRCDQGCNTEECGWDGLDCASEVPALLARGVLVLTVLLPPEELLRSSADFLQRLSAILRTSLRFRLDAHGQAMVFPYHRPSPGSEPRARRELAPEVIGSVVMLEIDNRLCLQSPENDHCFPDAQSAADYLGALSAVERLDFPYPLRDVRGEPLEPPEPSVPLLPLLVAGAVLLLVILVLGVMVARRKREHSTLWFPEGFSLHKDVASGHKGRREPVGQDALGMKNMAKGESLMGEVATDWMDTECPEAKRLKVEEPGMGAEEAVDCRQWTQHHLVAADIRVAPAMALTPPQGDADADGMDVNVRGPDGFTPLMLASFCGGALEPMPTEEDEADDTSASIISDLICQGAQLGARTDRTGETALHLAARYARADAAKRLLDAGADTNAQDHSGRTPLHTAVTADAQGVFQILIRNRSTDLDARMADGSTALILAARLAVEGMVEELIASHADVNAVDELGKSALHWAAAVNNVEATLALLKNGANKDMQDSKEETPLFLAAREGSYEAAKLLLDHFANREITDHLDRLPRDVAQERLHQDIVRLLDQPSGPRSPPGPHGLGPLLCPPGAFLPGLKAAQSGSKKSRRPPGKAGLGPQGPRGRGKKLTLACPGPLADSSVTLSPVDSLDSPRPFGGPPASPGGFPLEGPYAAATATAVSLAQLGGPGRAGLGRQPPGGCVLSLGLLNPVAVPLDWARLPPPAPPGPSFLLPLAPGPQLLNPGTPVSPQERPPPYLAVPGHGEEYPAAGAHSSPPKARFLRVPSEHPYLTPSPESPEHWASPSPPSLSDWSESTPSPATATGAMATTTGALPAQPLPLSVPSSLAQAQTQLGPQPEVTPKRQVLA
Pro-neuregulin-1, membrane-bound isoform (Homo sapiens), sequence (Q02297 whole entry, looked up, the tested form may be a part, canonical isoform): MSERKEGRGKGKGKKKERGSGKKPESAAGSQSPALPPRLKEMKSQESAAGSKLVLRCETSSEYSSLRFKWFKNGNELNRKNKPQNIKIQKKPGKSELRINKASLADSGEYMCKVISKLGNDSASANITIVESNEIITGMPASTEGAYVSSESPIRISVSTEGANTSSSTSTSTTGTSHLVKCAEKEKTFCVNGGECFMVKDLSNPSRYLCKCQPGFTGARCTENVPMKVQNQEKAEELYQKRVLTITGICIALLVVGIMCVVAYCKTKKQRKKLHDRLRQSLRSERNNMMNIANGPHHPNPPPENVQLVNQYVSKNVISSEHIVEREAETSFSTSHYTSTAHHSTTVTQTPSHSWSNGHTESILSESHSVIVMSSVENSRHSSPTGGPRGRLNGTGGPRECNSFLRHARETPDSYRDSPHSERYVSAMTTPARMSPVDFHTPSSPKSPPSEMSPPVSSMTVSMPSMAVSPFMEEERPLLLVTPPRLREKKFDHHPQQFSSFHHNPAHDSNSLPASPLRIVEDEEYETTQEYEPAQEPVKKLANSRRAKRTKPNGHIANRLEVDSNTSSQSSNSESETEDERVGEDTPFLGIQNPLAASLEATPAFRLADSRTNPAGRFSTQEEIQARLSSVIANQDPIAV

Structure (SMILES)	composite z-score [1]	composite z-score [2]	composite z-score [3]	composite z-score [4]	composite z-score [5]	composite z-score [6]	composite z-score [7]	z-score [8]	composite z-score [9]	composite z-score [10]	composite z-score [11]	z-score [12]	z-score [13]	z-score [14]	composite z-score [15]	z-score [16]	composite z-score [17]	composite z-score [18]	composite z-score [19]	composite z-score [20]
CCOC(=O)C[C@H]1[C@H](OC(=O)Cc2ccc3c(c2)OCO3)[C@@H](NC(=O)c2ccc(-c3ccccc3)cc2)c2cc(OCCCO)ccc2N1C(=O)c1ccccc1	-0.386	-0.0093	-0.0144	0.585	0.537	0.371	0.797	-3.42 (inactive)	0.239	-0.374	0.869	0.22 (inactive)	-0.661 (inactive)	0.712 (inactive)	1.81	1.96 (inactive)	-0.137	0.267	0.643	0.0027
CCOC(=O)C1=CCC(C(C)(C)C)N(S(=O)(=O)c2ccc(C)cc2)C1 (stereo not given)	-0.735	2.2	0.0954	1.23	1.49	0.673	1.19	-2.07 (inactive)	0.533	0.0139	1.54	-0.792 (inactive)	-1.75 (inactive)	1.66 (inactive)	3.3	-0.756 (inactive)	0.0277	1.47	1.13	0.139
COCCOC(=O)N1C(=O)[C@@]2(c3cc(C#Cc4ccc(OC)cc4)ccc31)[C@H](C(=O)N1CCN(c3ncccn3)CC1)[C@H]1C(=O)O[C@H](c3ccccc3)[C@H](c3ccccc3)N1[C@@H]2c1ccc(O)cc1	0.104	0.0053	-0.144	0.464	-0.202	0.169	0.542	-1.3 (inactive)	0.218	-0.0994	0.344	-1.94 (inactive)	-0.197 (inactive)	0.872 (inactive)	0.78	0.313 (inactive)	-0.247	0.587	0.213	-0.0978
COCCCNC(=O)[C@@]1(c2ccc([N+](=O)[O-])cc2)CC(=O)N(CC23CC4CC(CC(C4)C2)C3)[C@@H]1c1ccc(CO)cc1	-0.46	0.666	-0.0453	0.264	1.36	0.43	1.17	-2.08 (inactive)	0.573	-0.0296	1.54	0.38 (inactive)	-0.634 (inactive)	-0.101 (inactive)	2.28	1.45 (inactive)	0.0054	1.54	1.08	0.0117
C=CC[C@@]1(C(=O)NCC(O)CO)N=C(c2ccc(OCCCO)cc2)O[C@@H]1c1ccccc1N=[N+]=[N-] (stereo not given in full)	0.638	1.22	0.0485	0.12	0.579	1.71	1.3	3.08 (inactive)	1.39	0.158	1.18	-0.711 (inactive)	-1.89 (inactive)	0.068 (inactive)	3.79	1.01 (inactive)	0.208	0.84	1.04	0.0376
C=CCOC(=O)[C@H]1[C@@H]2C(=O)O[C@@H](c3ccccc3)[C@@H](c3ccccc3)N2[C@@H](c2ccc(OCCOC(=O)[C@@H]3C[C@@H]4C(=O)NCC(=O)N4[C@@H]3c3ccc(O)cc3)cc2)[C@]12C(=O)Nc1ccccc12	-0.214	0.454	-0.0296	0.515	-0.111	-0.373	1.26	-1.27 (inactive)	-0.112	-0.0237	1.56	-4.85 (inactive)	-0.234 (inactive)	1.47 (inactive)	2.35	2.36 (inactive)	-0.153	1.81	1.12	-0.0828
CCOC(=O)C1=CC[C@@H](c2ccccc2)N(S(=O)(=O)c2ccc(C)cc2)[C@H]1C(=O)OCC	0.138	-0.0127	0.338	0.641	1.25	-0.196	1.03	-2.4 (inactive)	0.603	-0.108	0.334	0.19 (inactive)	0.572 (inactive)	1.94 (inactive)	1.14	0.157 (inactive)	0.415	0.0818	0.0539	0.202
CCCCC=C[C@@H](NC(=O)c1ccc(C(=O)OC)cc1)c1ccccc1	0.026	0.0108	-0.116	0.213	1.31	0.919	0.903	1.86 (inactive)	0.474	-0.189	1.29	-0.381 (inactive)	-1.22 (inactive)	0.771 (inactive)	2.46	-0.894 (inactive)	0.145	0.454	1.02	-0.0936
COc1ccc(C(O)C2C=CC3C(=O)NC(=O)C3N2Nc2ccccn2)cc1OCc1ccccc1 (stereo not given)	-0.202	-0.0593	-0.0226	0.177	1.27	1.71	0.666	0.387 (inactive)	0.216	3.69	0.301	0.167 (inactive)	1.03 (inactive)	-0.269 (inactive)	3.51	-0.181 (inactive)	-0.0865	0.15	-0.192	0.0357
